Assay outcomes deposited in PubChem BioAssay by National Center for Advancing Translational Sciences (NCATS).
The list is not random: actives were taken first. Their share in the collection is about 18%.
TDP1 inh – TDP1 (human) enzyme inhibition; hit rate 0.28% among 350,000; recombinant TDP1, AlphaScreen DNA substrate cleavage; Potency, µM (highest dose often 130 µM), for the others: at the highest dose activity change, negative = inhibition, usual class: inhibitors; Q9NUW8; AID 485290; further: potency means the concentration at half of the fitted maximal effect; nearly all actives have a fitted effect of over 40% in size
Target sequence (Q9NUW8 whole entry, looked up): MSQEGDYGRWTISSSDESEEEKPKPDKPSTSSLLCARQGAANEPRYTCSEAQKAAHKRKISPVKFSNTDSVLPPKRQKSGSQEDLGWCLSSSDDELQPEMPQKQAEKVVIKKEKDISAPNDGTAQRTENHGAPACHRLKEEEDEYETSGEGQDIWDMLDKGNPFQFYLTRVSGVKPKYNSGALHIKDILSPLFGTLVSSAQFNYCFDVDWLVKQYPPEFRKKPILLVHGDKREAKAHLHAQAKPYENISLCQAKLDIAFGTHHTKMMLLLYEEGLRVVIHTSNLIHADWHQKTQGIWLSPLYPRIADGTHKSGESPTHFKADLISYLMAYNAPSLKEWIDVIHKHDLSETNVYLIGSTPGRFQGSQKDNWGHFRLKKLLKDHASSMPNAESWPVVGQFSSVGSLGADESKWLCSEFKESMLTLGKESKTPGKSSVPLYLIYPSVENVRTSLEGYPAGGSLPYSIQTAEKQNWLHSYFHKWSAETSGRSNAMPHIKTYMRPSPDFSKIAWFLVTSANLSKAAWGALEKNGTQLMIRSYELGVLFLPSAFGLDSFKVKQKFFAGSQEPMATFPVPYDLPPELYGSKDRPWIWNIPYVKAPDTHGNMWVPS
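Recombinant human Tdp1 (E. coli-expressed, 1 nM final) preincubated with compounds 15 min at room temperature, then 5'-biotin/3'-phosphotyrosine-FITC DNA substrate (15 nM final) added for 5 min. AlphaScreen beads (10 ug/ml final) added 10 min; cleavage lowers signal.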
CtBP-E1A inh – CtBP/E1A binding inhibition | AlphaScreen GST-E1A/His-CtBP binding, 1536-well; hits give low values | hit rate 0.49% among 340,000 | activity change, % (concentration not given with the values); in the data active means activity change below about -65%; inconclusive means mostly about -30% to -63%
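In 5 uL wells, 23 nL compound meets equimolar GST-E1A and His-CtBP (5X stock 125 nM each) for 2 h, 37 °C. Beads (5X, 50 ug/mL) then 1 h, 37 °C, dark.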
TDP1 cell CPT – DT40-hTDP1 cell growth loss with CPT. Potency, µM (titrated, usually from 46.2 µM), for the others: top-dose activity change, negative = growth inhibition, most hits filed as inhibitors. hit rate 12% among 420,000. chicken DT40 Tdp1-/-;hTDP1 cells + 20 nM CPT, ATP luminescence, 48 h. AID 686979; further: potency means the concentration at half of the fitted maximal effect; nearly all actives have a fitted effect of over 55% in size
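Chicken DT40 Tdp1-/- cells complemented with human TDP1, 400 cells/well, exposed to compounds plus 20 nM camptothecin for at least 48 h at 37 C; viability read as ATP content by CellTiter-Glo luminescence.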
DT40 TDP1 no CPT – qHTS for Inhibitors of human tyrosyl-DNA phosphodiesterase 1 (TDP1): qHTS in cells in absence of CPT; AID 686978, 2013; DT40 Tdp1-/- hTDP1 cells, no CPT, ATP luminescence, 48 h; Potency, µM (series often up to 46.2 µM), inactives show at the top dose activity change, negative = growth inhibition, most hits filed as inhibitors; hit rate 15% among 420,000; further: potency means the concentration at half of the fitted maximal effect; nearly all actives have a fitted effect of over 55% in size
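A cellular qHTS used chicken DT40 cells lacking endogenous Tdp1 but carrying stably transfected human TDP1. Compounds were applied without camptothecin, and cell growth kinetics were judged by ATP-dependent luminescence after ≥48 hr.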
Six1-Eya2 blk – blocks human Six1 binding to Eya2 | AlphaScreen GST-Six1/His-Eya2 binding, biochemical; hits give low values | Q15475+O00167 | activity change, % (test concentration not listed) | hit rate 0.56% among 360,000; in the data active means activity change below about -65%; inconclusive means mostly about -30% to -63%
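AlphaScreen with GST-Six1 and His-Eya2 (5X mix: 250 nM and 500 nM), glutathione donor and nickel acceptor beads; buffer 50 mM Tris pH 8.0, 300 mM NaCl, 1 mM TCEP; 1 h at 37 C in the dark.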
IL1B secr inh – blocks inflammasome-driven IL-1 beta release. THP-1 LPS/ATP IL-1B secretion, AlphaLISA, 16 h; hits give low values. activity change, % at 57.5 µM. hit rate 4.7% among 360,000. AID 743279; in the data active means activity change below about -50%; inconclusive means mostly about -30% to -49%
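THP-1 cells pretreated 1 hr with compounds (up to 57.5 uM final), then stimulated with LPS (250 ng/mL final) plus ATP (1.25 mM final); secreted IL-1B measured by AlphaLISA after 16 hr, decreased signal indicating inhibition.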
Starred values were filed as active, the others as inactive; u = inconclusive; x = not tested or not shown. Unless noted, the call rests on the fitted dose curve; in most records, active means well fitted curve in the direction sought with a large enough effect; inconclusive means small, poorly fitted or top-dose-only effect, or another doubt; inactive means no such curve, though single readings can be large; an effect the other way counts as inactive or inconclusive. On the % scale 0 is the no-effect control and ±100 the full control effect.

SMILES	TDP1 inh	CtBP-E1A inh	TDP1 cell CPT	DT40 TDP1 no CPT	Six1-Eya2 blk	IL1B secr inh
Cc1ccccc1C(=O)NCC(=O)NC1CC1	0%	23	-22%	-11%	2	-1
O=C(Nc1cc(S(=O)(=O)Nc2ccccc2Cl)ccc1O)c1ccc(F)cc1F	3%	-2	-23%	-26%	-8	23
CO[C@@H]1[C@@H](OC2OC(C)C(OC3CC(C)(O)C(OC(=O)CC(C)C)C(C)O3)C(N(C)C)C2O)[C@@H](CC=O)C[C@@H](C)C(=O)/C=C\C2O[C@H]2C[C@@H](C)OC(=O)C[C@H]1OC(C)=O (stereo partly specified)	x	x	5.6µM*	3.2µM*	x	x
O=C(Nc1ccc2c(c1)OCO2)NC1(C(F)(F)F)Oc2ccccc2O1	2%	0	-27%	-16%	-10	8
CCN(C[C@H]1N[C@@](Cc2ccccc2)(C(=O)OC)[C@H]2C(=O)N(Cc3ccccc3)C(=O)[C@@H]12)C(=O)COc1ccccc1	2%	-3	21µM*	18µM*	-1	-21
CCN1CCN(C(=O)c2ccc(OCC(=O)Nc3ccc(F)cc3)c(OC)c2)CC1	0%	-8	-20%	u	-3	14
COc1ccc(-n2nnc(-c3nsc(NC(=O)c4cccc(C)c4)n3)c2C)cc1OC	-8%	x	u	u	x	x
Cc1ccc(S(=O)(=O)N(C)c2ccc(OCC(=O)OCc3cccc(Br)c3)cc2)cc1	x	18	u	7%	10	12
Cn1c(-c2ccc(F)cc2)cnc1NCc1ccc(F)cc1F	x	x	-4%	u	9	9
CC(C)COc1ccc(C(=O)Nc2cc(S(=O)(=O)N3CCOCC3)ccc2N2CCCC2)cc1	0%	2	16µM*	26µM*	-5	3
NC(Cc1ccc(O)c(O)c1)C(=O)O (stereo unspecified)	x	x	3.7µM*	2.9µM*	x	x
O=C(NCCC1CCCCN1S(=O)(=O)c1ccc(F)cc1)C(=O)Nc1ccccc1F (stereo unspecified)	-2%	1	u	26µM*	-5	7
CCn1cc2nc(SCC(=O)Nc3cc(OC)ccc3OC)n(Cc3ccc(Cl)cc3)c(=O)c2n1	2%	x	12µM*	8.2µM*	x	x
COC(=O)CC1COc2ccccc2N1S(=O)(=O)c1ccc(OC)cc1 (stereo unspecified)	x	-10	3.7µM*	5.2µM*	3	25
Cc1ccc(Cl)cc1NC(=S)N(Cc1cccs1)C1CCCC1	1%	2	-12%	-1%	-2	-15
CCC(c1nc2ccccc2c(=O)n1-c1nc2ccccc2s1)N1C(=O)c2ccccc2C1=O (stereo unspecified)	8%	-18	-15%	-25%	1	-5
CC(C)(C)C(=O)Nc1cccc(OC(F)(F)C(F)Cl)c1 (stereo unspecified)	5%	15	-8%	3%	-2	25
CCOc1cc(C(c2c(C)[nH][nH]c2=O)c2c(C)[nH][nH]c2=O)ccc1O	6%	-6	-19%	-8%	-9	-63*
Cc1cccc(N2CCN(S(=O)(=O)c3ccc4c(c3)CCCN4C(=O)C3CCC3)CC2)c1C	6%	-8	u	16µM*	-12	15
CC(C)c1cnc2c(c1SCC(=O)NCc1ccccc1)c(=O)n(C)c(=O)n2C	3%	x	u	u	x	x
O=S(=O)(/N=C(/Sc1ccccc1)c1ccccc1)c1ccccc1	8%	15	8.2µM*	15µM*	10	-104*
COc1cc(/C=C/[N+](=O)[O-])ccc1OC(=O)/C=C/c1ccc(F)cc1	x	-90*	3.3µM*	2.3µM*	u	u
O=S(=O)(c1ccc(Cl)cc1)N1CCN(S(=O)(=O)N2CCCCCC2)CC1	5%	8	8%	-4%	0	-15
CCCn1nc2cc(C(=O)NC3CCc4ccccc43)ccc2c1OCC (stereo unspecified)	3%	2	u	u	2	11
Cc1cccc(Cn2ccc(NC(=O)c3ccc4c(c3)OCO4)n2)c1	2%	-6	8%	-27%	-13	-52*
SMILES	TDP1 inh	CtBP-E1A inh	TDP1 cell CPT	DT40 TDP1 no CPT	Six1-Eya2 blk	IL1B secr inh
Cc1cc(C(=O)c2ccccc2)c(NC(=O)CN2CCOCC2)s1	3%	x	-19%	-28%	-9	-15
CC(C)c1c(O)nc(SCCC(=O)O)[nH]c1=O	2%	4	-8%	7%	1	4
Cc1cccc(NC(=O)CN2C(=O)S/C(=C\c3cccn3-c3cccc(C(=O)O)c3)C2=O)c1	x	-11	1%	2%	-17	-5
CC(C)CN(C(=O)COC(=O)CCSc1ccc(Cl)cc1)c1c(N)n(Cc2ccccc2)c(=O)[nH]c1=O	x	3	u	18µM*	3	2
CCS(=O)(=O)N1CCc2cc(C(=O)Nc3ccc(C)c(Cl)c3)ccc21	6%	x	18µM*	13µM*	x	x
CC(C)CC(=O)Nc1nc2ccc(S(=O)(=O)N3CCOCC3)cc2s1	-3%	4	13µM*	21µM*	-2	13
COc1ccc(NC(=O)c2cccn2-c2nnc(N3CCCCC3)s2)c(OC)c1	5%	x	u	u	x	x
O=C(c1csnn1)N1CCC[C@@]2(CCN(c3ccncc3)C2)C1	x	x	-3%	-11%	x	x
COC(=O)c1c(NC(=O)CN2CCCc3ccccc32)sc(C)c1C	8%	-1	21µM*	u	-10	-4
CCc1ccc(N2C(=O)CN(Cc3sccc3C)C2=S)cc1	3%	3	11%	-18%	16	-4
Cc1ccc(S(=O)(=O)N2CCCN(C)c3nc4ccccc4nc32)cc1	-11%	-3	u	16µM*	15	-2
Cc1cccc(NC(=O)C2CCCN(S(=O)(=O)c3ccc4[nH]c(=O)ccc4c3)C2)c1 (stereo unspecified)	x	0	-8%	-17%	-5	-25
COCCCn1c(SCCc2ccccc2)nc2cc(OC)c(OC)cc2c1=N	12%	-5	16µM*	13µM*	-2	-17
Cc1cc(C)c(S(=O)(=O)NCC(c2ccco2)N2CCN(c3ccccc3)CC2)c(C)c1 (stereo unspecified)	3%	x	23µM*	26µM*	x	x
CC1(C)CC2CC(C)(CN2S(=O)(=O)c2ccc(C(=O)Nc3cccc(S(=O)(=O)N4CCOCC4)c3)cc2)C1 (stereo unspecified)	-3%	-11	4.1µM*	5.8µM*	17	-21
